Where a name gives a salt, the structure may show the parent alone. ± gives the standard deviation or the standard deviation of the averaged measurements.
The compounds below were run on Danio rerio Tg(wt1b:EGFP) embryo, pronephros (assay: glomerular separation, fold change vs DMSO control; higher = glomeruli further apart (abnormal)). Details: 25 µM; exposure: 24-48 hpf.
Procedure, shortened: (§1)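 In HEPES-buffered E3 with 0.003% PTU and 0.5% DMSO, dechorionated Tg(wt1b:EGFP) zebrafish embryos were exposed to 25 μM compound from 24 to 48 hpf at 28.5°C. Pronephroi were then imaged dorsally at 470 nm in 10 z-slices, in 96-well plates filled with agarose. On maximum projections, a Fiji macro turned 16 manually placed reference points into distances and angles, and values more than 2 SD from the feature mean were excluded. Features are fold changes relative to the mean of DMSO-treated embryos from the same day.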

Structure (SMILES)	glomerular separation
CCCCCNC(=N)N/N=C/c1c[nH]c2ccc(OC)cc12 [Tegaserod maleate]	1.26 ± 0.31
C[C@H]1C[C@H]2[C@@H]3CCC4=CC(=O)C=C[C@]4(C)[C@@]3(F)[C@@H](O)C[C@]2(C)[C@@]1(O)C(=O)CO [Betamethasone]	1.2 ± 0.31
Cc1c(O)c(=O)n(-c2ccccc2)n1C [Antipyrine, 4-hydroxy]	1.2 ± 0.38
NS(=O)(=O)c1cc(Cl)c(Cl)c(S(N)(=O)=O)c1 [Dichlorphenamide]	0.91 ± 0.4
C#CCN(C)CCCOc1ccc(Cl)cc1Cl [Clorgyline hydrochloride]	0.959 ± 0.32

These compounds were tested on Danio rerio Tg(wt1b:EGFP) embryo, pronephros (assay: glomerular width (mean of left and right), fold change vs DMSO control; higher = wider glomerulus). Details: 25 µM; exposure: 24-48 hpf.
Procedure, shortened: as §1

Structure (SMILES)	glomerular width
O=C(O)c1cc(/N=N/c2ccc(S(=O)(=O)Nc3ccccn3)cc2)ccc1O [Sulfasalazine]	1.02 ± 0.016
CN[C@@H]1[C@H](O)[C@H](NC)[C@H]2O[C@@]3(O)C(=O)C[C@@H](C)O[C@H]3O[C@@H]2[C@H]1O [Spectinomycin dihydrochloride]	1.07 ± 0.021
CCCC(=O)Nc1ncnc2c1ncn2[C@@H]1O[C@@H]2COP(=O)(O)O[C@H]2[C@H]1OC(=O)CCC [Bucladesine sodium salt]	0.933 ± 0.04
CN(C/C=C/C#CC(C)(C)C)Cc1cccc2ccccc12 [Terbinafine]	1 ± 0.012
Cc1ccc(S(=O)(=O)NC(=O)NN2CC3CCCC3C2)cc1 (configuration not stated) [Gliclazide]	1.05 ± 0.021
COc1nc(N)nc2c1ncn2[C@@H]1O[C@H](CO)[C@@H](O)[C@@H]1O [Nelarabine]	0.992 ± 0.058
CC(C)NCC(O)c1cc(O)cc(O)c1 (configuration not stated) [Metaproterenol sulfate, orciprenaline sulfate]	1.02 ± 0.014

— the supplement of paper PMC7366291
